From PubChem BioAssay (Tox21)
Inconclusive results are not listed. A number with no mark means an inactive call. The call rests on the fitted dose curve; in most records, active means well fitted cell-killing curve with a large enough effect in the repeat runs; inconclusive means weak or mixed curves, or effect the other way; inactive means no such curve, though single readings can be large or run the other way.

assay: qHTS assay to identify small molecule agonists of the vitamin D receptor (VDR) signaling pathway - cell viability counter screen (AID 743224); settings: VDR-bla HEK293T viability, CellTiter-Glo luminescence, 16 h; series mostly up to 62.6 µM; activity change, negative = cytotoxicity: at the top concentration; further: nearly all actives have a fitted effect of over 50% in size
Description: U.S. Tox21 Program National Center for Advancing Translational Sciences [NCATS] NIH Chemical Genomics Center [NCGC] U.S. Environmental Protection Agency [EPA] National Institutes of Environmental Health Sciences [NIEHS] National Toxicology Program [NTP] U.S. Food and Drug Administration [FDA] Tox21 Assay Overview: The vitamin D receptor (VDR), a member of nuclear hormone receptor superfamily, plays a critical role in calcium homeostasis and bone metabolism. It is also involved in cell differentiation and growth, and thrombogenicity. […] The cytotoxicity of the Tox21 compound library against the VDR-bla cell line was tested in parallel by measuring the cell viability using CellTiter-Glo assay (Promega, Madison, WI) in the same wells.
Tox21 Assay Protocol Summary: VDR-bla cells were dispensed at 2,000 cells/6 uL/well into black wall/clear-bottom 1536-well plates using a Multidrop Combi (Thermo Fisher Scientific, Waltham, MA) dispenser. After the assay plates were incubated at a 37C and 5% CO2 for 4 h, 23 nL of compounds dissolved in DMSO, positive controls or DMSO only was transferred to the assay plate by a Pintool station (Kalypsys, San Diego, CA). The plates were incubated at 37C and 5% CO2 for 16 h. After 1 uL of LiveBLAzerTM B/G FRET substrate was added using a Bioraptr Flying Reagent Dispenser (FRD) workstation (Beckman Coulter, Indianapolis, IN, USA), the plates were incubated at room temperature for 2 h, and fluorescence intensity was measured by an Envision plate reader (PerkinElmer, Shelton, CT). For cell viability readout that measures cytotoxicity, 3 ul/well of CellTiter-Glo reagent was added into the assay plates using a FRD. After 30 min incubation at room temperature, the luminescence intensity in the plates was measured using a ViewLux (PerkinElmer) plate reader.
On the % scale 0 is the no-effect control and ±100 the full control effect.

Question: With `O=C(CO)[C@@H](O)[C@H](O)[C@H](O)CO` as the compound, how does the “activity change, negative = cytotoxicity” value read?
Answer: -0.45% [at 81.1 µM]

Question: For `NCCCC(N)(C(=O)O)C(F)F` (stereo not given), which “activity change, negative = cytotoxicity” value is on record?
Answer: 10.9%

Question: With `Nc1ccn([C@@H]2O[C@H](CO)[C@@H](O)C2O)c(=O)n1` (stereo not given in full) as the compound, how does the “activity change, negative = cytotoxicity” value read?
Answer: 8.36%

Question: For `Cc1ccc(C(=O)c2ccc(CC(=O)O)n2C)cc1`, which “activity change, negative = cytotoxicity” value is on record?
Answer: 2.16%

Question: With `COCCOCC(OC)OC` as the compound, how does the “activity change, negative = cytotoxicity” value read?
Answer: 2.91%

Question: Which “activity change, negative = cytotoxicity” value does the source give for `CCCCOCCOC(=O)COc1cc(Cl)c(Cl)cc1Cl` here?
Answer: 0.475%

Question: For `CCOC(=O)C1=NOC(c2ccccc2)(c2ccccc2)C1`, which “activity change, negative = cytotoxicity” value is on record?
Answer: -0.0583%

Question: For `CC/C=C\CCOC(C)OCC` (stereo not given), which “activity change, negative = cytotoxicity” value is on record?
Answer: 17.3%

Question: Which “activity change, negative = cytotoxicity” value does the source give for `C[C@H]1C[C@H]2[C@@H]3CCC4=CC(=O)C=C[C@]4(C)[C@H]3C(=O)C[C@]2(C)[C@@]1(O)C(=O)CO` here?
Answer: 22.9%

Question: For `Nc1ccn([C@@H]2O[C@H](CO)[C@@H](O)C2(F)F)c(=O)n1`, which “activity change, negative = cytotoxicity” value is on record?
Answer: -9.25%

Question: For `CCCO[Si](OCCC)(OCCC)OCCC`, which “activity change, negative = cytotoxicity” value is on record?
Answer: 3.31%

Question: For `COc1cc(-c2ccc(=O)[nH]n2)ccc1OC(F)F`, which “activity change, negative = cytotoxicity” value is on record?
Answer: 8.93%

Question: Which “activity change, negative = cytotoxicity” value does the source give for `COc1cc(C(=O)NCc2ccc(OCCN(C)C)cc2)cc(OC)c1OC` here?
Answer: 10.7%

Question: Which “activity change, negative = cytotoxicity” value does the source give for `CCCCCCCCCCCCCCCCCCO` here?
Answer: 4.96%

Question: For `NCCCC[C@H](N[C@@H](CCc1ccccc1)C(=O)O)C(=O)N1CCC[C@H]1C(=O)O`, which “activity change, negative = cytotoxicity” value is on record?
Answer: 9.61%

Question: With `CC1=CC(=O)[C@H]2C[C@@H]1C2(C)C` as the compound, how does the “activity change, negative = cytotoxicity” value read?
Answer: 14.7%

Question: Which “activity change, negative = cytotoxicity” value does the source give for `CN(C)CCCN(C)CCCN(C)C` here?
Answer: 10.9%

Question: Which “activity change, negative = cytotoxicity” value does the source give for `CC[N+](CC)(CC(=O)Nc1c(C)cccc1C)Cc1ccccc1` (tested in a mixture with another compound) here?
Answer: 0.216%

Question: For `COc1cc(C(=O)OC(COCCC(C)C)CN2CCOCC2)cc(OC)c1OC` (stereo not given), which “activity change, negative = cytotoxicity” value is on record?
Answer: 10.1%

Question: Which “activity change, negative = cytotoxicity” value does the source give for `CC(=O)NC(=O)c1ccccc1O` here?
Answer: 15.2%

Question: With `C1CCC2=NCCCN2CC1` as the compound, how does the “activity change, negative = cytotoxicity” value read?
Answer: 6.62%

Question: With `CCCCCCCCCCCCCCC(=O)O` as the compound, how does the “activity change, negative = cytotoxicity” value read?
Answer: -0.903% [at 81.1 µM]

Question: With `O=[N+]([O-])c1ccc(/C=N\O)o1` as the compound, how does the “activity change, negative = cytotoxicity” value read?
Answer: -1.97%

Question: Which “activity change, negative = cytotoxicity” value does the source give for `CCCCCC(C)N` (stereo not given) here?
Answer: -8.95%

Question: Which “activity change, negative = cytotoxicity” value does the source give for `Cc1coc2ccccc2c1=O` here?
Answer: 0.106%

Question: For `O=C1NC(=O)C2CC=CCC12` (stereo not given), which “activity change, negative = cytotoxicity” value is on record?
Answer: -0.718%

Question: With `Cc1nc(C2CCCCC2)c(-c2ccc(S(N)(=O)=O)c(F)c2)o1` as the compound, how does the “activity change, negative = cytotoxicity” value read?
Answer: 0.745%

Question: With `NC(CCC(=O)O)C(=O)O` (stereo not given) as the compound, how does the “activity change, negative = cytotoxicity” value read?
Answer: 10.9%

Question: For `CC(=O)O[C@@]12CO[C@@H]1C[C@H](O)[C@@]1(C)C(=O)[C@H](O)C3=C(C)[C@@H](OC(=O)[C@H](O)[C@@H](NC(=O)OC(C)(C)C)c4ccccc4)C[C@@](O)([C@@H](OC(=O)c4ccccc4)[C@H]21)C3(C)C`, which “activity change, negative = cytotoxicity” value is on record?
Answer: -18.2%

Question: With `CN1CCC(=C2c3ccccc3CCc3cccnc32)CC1` as the compound, how does the “activity change, negative = cytotoxicity” value read?
Answer: 0.603%

Question: For `CC(=O)N1C[C@H](O)C[C@H]1C(=O)O`, which “activity change, negative = cytotoxicity” value is on record?
Answer: 12.4%

Question: Which “activity change, negative = cytotoxicity” value does the source give for `COc1cc2c(cc1OC)-c1cc3ccc(OC)c(OC)c3c[n+]1CC2` here?
Answer: 1.3% [at 81.1 µM]

Question: Which “activity change, negative = cytotoxicity” value does the source give for `C=CN1CCCCCC1=O` here?
Answer: 0.0462%

Question: Which “activity change, negative = cytotoxicity” value does the source give for `CN(C)C(=O)Oc1ccc[n+](C)c1` here?
Answer: 13.1%

Question: For `CN1[C@@H]2CC[C@H]1CC(OC(=O)C(O)c1ccccc1)C2` (stereo not given in full), which “activity change, negative = cytotoxicity” value is on record?
Answer: 1.2%

Question: Which “activity change, negative = cytotoxicity” value does the source give for `O=C(O)CNC(=O)c1ccc(CO)o1` here?
Answer: 9.39%

Question: With `CC(=O)c1cnccn1` as the compound, how does the “activity change, negative = cytotoxicity” value read?
Answer: 1.24% [at 81.1 µM]

Question: Which “activity change, negative = cytotoxicity” value does the source give for `Nc1ccncc1N` here?
Answer: 5.21%

Question: For `Cc1ccc(C(=O)Nc2ccc(S(=O)(=O)O)c3cc(S(=O)(=O)O)cc(S(=O)(=O)O)c23)cc1NC(=O)c1cccc(NC(=O)Nc2cccc(C(=O)Nc3cc(C(=O)Nc4ccc(S(=O)(=O)O)c5cc(S(=O)(=O)O)cc(S(=O)(=O)O)c45)ccc3C)c2)c1`, which “activity change, negative = cytotoxicity” value is on record?
Answer: -3.47%

Question: For `CCOC(=O)CCC(=O)OCC`, which “activity change, negative = cytotoxicity” value is on record?
Answer: -24.7%
